Assay [1] is described as follows: Tanguay_ZF_120hpf_DP24: Oregon State University Tanguay Lab 24 Hour Post-fertilization zebrafish Assay for Delayed Development (AID 2284390). The procedure, abridged: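 Scored at 24 hpf as a binary present/absent call of delayed development by brightfield, with dead embryos not assessed. Embryos (5D wild type, chorion removed with pronase at 4 hpf) dosed statically from 6 hpf at 28 C in 0.64% DMSO.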

Assay [2] in a line: Tanguay_ZF_120hpf_CRAN: Oregon State University Tanguay Lab 120 Hour Post-fertilization zebrafish Assay for Craniofacial Malformation (AID 2284397). The procedure, abridged:
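Scoring of craniofacial malformation as a binary endpoint was done at 120 hpf by brightfield microscopy and was not done in dead embryos. Exposure was static, starting at 6 hpf, in dechorionated wild-type embryos held singly at 28C with 0.64% DMSO final.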

Assay [3] in a line: Tanguay_ZF_120hpf_AXIS: Oregon State University Tanguay Lab 120 Hour Post-fertilization zebrafish Assay for Axial Malformation (AID 2284398). Put shortly: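 Scoring was binary (present or absent) for body-axis defects, judged by brightfield imaging at 120 hpf in surviving larvae. Exposure was static at 28C from 6 hpf in chorion-free 5D wild-type embryos, with 0.64% DMSO vehicle.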

Assay [4] in a line: Tanguay_ZF_120hpf_MORT: Oregon State University Tanguay Lab 120 Hour Post-fertilization zebrafish Assay for Mortality (AID 2284399). Put shortly: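 Mortality, recorded present/absent via brightfield imaging at 24 and 120 hpf, in 5D zebrafish embryos exposed statically from 6 hpf after pronase chorion removal. Exposure at 28C, 0.64% DMSO vehicle, DMSO baseline.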
Assay [5] in a line: Tanguay_ZF_120hpf_EDEM: Oregon State University Tanguay Lab 120 Hour Post-fertilization zebrafish Assay for Edema Malformation (AID 2284400). The procedure, abridged:
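Edema recorded as a binary endpoint under brightfield at 120 hpf, excluding embryos that died. Exposure was static, sealed, 28C, from 6 hpf in dechorionated wild-type larvae, final DMSO 0.64%, DMSO as baseline.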

The nature of assay [6]: Tanguay_ZF_120hpf_BRN: Oregon State University Tanguay Lab 120 Hour Post-fertilization zebrafish Assay for Brain Region Malformation (AID 2284402). Put shortly: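 Binary brightfield scoring of brain malformation at 120 hpf in 5D wild-type larvae, chorion removed with pronase at 4 hpf. Static exposure began at 6 hpf, 28C, sealed plates, DMSO 0.64% (vol/vol) as vehicle baseline.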

Assay [7] is described as follows: Tanguay_ZF_120hpf_TCHR: Oregon State University Tanguay Lab 120 Hour Post-fertilization zebrafish Assay for Touch Responsive (AID 2284403). Put shortly:
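Binary touch-response calls are made at 120 hpf in 5D wild-type zebrafish larvae. These larvae were dechorionated with pronase and exposed singly from 6 hpf in sealed, dark plates at 28 °C with 0.64% DMSO final; dead embryos are excluded.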

Assay [8] is described as follows: Tanguay_ZF_120hpf_ANY: Oregon State University Tanguay Lab 120 Hour Post-fertilization zebrafish Assay for Any Mortality and Malformation (AID 2284404). The procedure, abridged: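 Dechorionated Tropical 5D wild-type embryos, one per well from 6 hpf, static exposure in sealed, dark plates at 28C until 120 hpf, 0.64% DMSO final. Brightfield scoring of mortality and malformations as binary presence/absence, pooling 13 morphology endpoints.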

A short description of assay [9]: CCTE_Padilla_ZF_Score.Craniofacial: CCTE's 144 Hour Post-fertilization zebrafish Assay Score for Craniofacial Malformation, Padilla Lab (AID 2284405). Put shortly: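 Craniofacial defects were scored at 6 dpf by two blinded observers using stereomicroscopy. Exposure of wild-type embryos began at 6–8 hpf in sealed wells of 10% Hanks' solution at 26C, with chemical removed by rinsing at 5 dpf.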

Assay [10] in a line: CCTE_Padilla_ZF_Score.Edema: CCTE's 144 Hour Post-fertilization zebrafish Assay Score for Edema Malformation, Padilla Lab (AID 2284406). The procedure, abridged: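 Edema scored at 6 dpf by two blinded observers under a stereo microscope, in single outbred wild-type larvae exposed from 6-8 hpf in sealed wells (Hanks', 26C, 14:10 h light) and chemical-free after a 5 dpf rinse.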

Assay [11] can be described thus: CCTE_Padilla_ZF_Score.Spine: CCTE's 144 Hour Post-fertilization zebrafish Assay Score for Spine Malformation, Padilla Lab (AID 2284407). Put shortly:
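Spine malformation scored at 6 dpf by two independent blinded observers under stereomicroscope, after static sealed exposure from 6–8 hpf at 26C in Hanks' solution with rinse on 5 dpf. Positive-direction fit against DMSO control.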

Assay [12] in a line: CCTE_Padilla_ZF_Score.Swim_bladder: CCTE's 144 Hour Post-fertilization zebrafish Assay Score for Swim Bladder Malformation, Padilla Lab (AID 2284408). The procedure, abridged:
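Swim bladder inflation scored at 6 dpf by two blinded observers under a stereo microscope. Exposure ran from 6–8 hpf in sealed wells of 10% Hanks' at 26C, with rinsing at 5 dpf; DMSO served as baseline.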

The nature of assay [13]: CCTE_Padilla_ZF_Score.Position: CCTE's 144 Hour Post-fertilization zebrafish Assay Score for Position, Padilla Lab (AID 2284409). The procedure, abridged: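 Wild-type zebrafish embryos (with chorions) exposed singly from 6–8 hpf in sealed wells of Hanks' solution at 26C, rinsed at 5 dpf. At 6 dpf, blinded assessors scored abnormal water-column position by brightfield stereomicroscopy, relative to DMSO.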

Assay [14] in a line: CCTE_Padilla_ZF_Score.Living: CCTE's 144 Hour Post-fertilization zebrafish Assay Score for Viability, Padilla Lab (AID 2284410).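 Also: larval death at 6 dpf judged by absent heartbeat or coagulation.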 Put shortly: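 Mortality at 6 dpf, judged as absent heartbeat or coagulation by two blinded observers, after sealed static exposure beginning at 6–8 hpf at 26C. Larvae were rinsed free of chemical at 5 dpf, and activity was fitted relative to DMSO.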

Assay [15] is described as follows: CCTE_Padilla_ZF_Score.Tail: CCTE's 144 Hour Post-fertilization zebrafish Assay Score for Tail Malformation, Padilla Lab (AID 2284414). Put shortly:
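Tail malformations were scored at 6 dpf by two blinded assessors under a stereo microscope. Chorionated embryos had been exposed from 6-8 hpf in sealed wells of 10% Hanks' at 26 C, then rinsed free of chemical at 5 dpf.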

Assay [16] in a line: CCTE_Padilla_ZF_Score.Blood_pooling: CCTE's 144 Hour Post-fertilization zebrafish Assay Score for Blood Pooling, Padilla Lab (AID 2284415). The procedure, abridged:
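Blood pooling was scored at 6 dpf under a stereo microscope by two blinded assessors, fitted upward against DMSO. Single embryos were dosed at 6–8 hpf in 10% Hanks', kept sealed at 26C (14:10 h cycle) and rinsed at 5 dpf.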

The nature of assay [17]: CCTE_Padilla_ZF_Score.Any: CCTE's 144 Hour Post-fertilization zebrafish Assay Score for Any Mortality or Malformation, Padilla Lab (AID 2284416). The procedure, abridged:
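Wild-type zebrafish embryos with chorions, one per well in 10% Hanks' from 6–8 hpf, dosed in sealed plates at 26 C, 14:10 h light:dark; rinsed at 5 dpf; blinded scoring at 6 dpf for death or malformation, versus DMSO.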

For assay [18], the system named is SRY-box transcription factor 17 (SOX17) Protein Expression, Deisenroth Lab, SOX17 (gene 64321). The assay can be described thus: CCTE_Deisenroth_DEVTOX-GLR_Endo_SOX17: CCTE's DevTox GLR-Endo Assay Evaluation of SRY-box transcription factor 17 (SOX17) Protein Expression, Deisenroth Lab (AID 2284413). Put shortly: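 RUES2-GLR human pluripotent cells were seeded 24 h, then differentiated toward endoderm for 48 h with two chemical exposures 24 h apart (10-point series, 1 nM - 200 uM). Nuclei-stained fixed cells were imaged; endpoint is percent change in SOX17+ cells versus 0.2% DMSO.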

The test system of assay [19] is Brachyury (BRA) Protein Expression, TBXT (gene 6862). The assay can be described thus: CCTE_Deisenroth_DEVTOX-GLR_Endo_BRA: CCTE's DevTox GLR-Endo Assay Evaluation of Brachyury (BRA) Protein Expression, Deisenroth Lab (AID 2284417). Put shortly:
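Read-out: BRA+ cell count divided by total cell count by high-content imaging (5 fields per well), expressed relative to 0.2% DMSO solvent control. RUES2-GLR cells dosed twice over a 48 h differentiation; concentrations 1 nM - 200 uM.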

Experimental findings from PubChem BioAssay (EPA / NIEHS) are described below.

Broadly, the AC50 is the concentration giving half of the maximal activity seen.

Activity calls are given as the source filed them. The calls were made as follows: active = hit-call score of the fitted dose curve at least 0.9, where 1 is the maximum; inactive = score below 0.9.

Turning to `O=C(O)C(F)(F)C(F)(F)C(F)(F)C(F)(F)C(=O)O`, the outcome in assay [1], in assay [2], in assay [3], in assay [4], in assay [5] and in [6] was inactive. Moreover, the result in assay [7], in assay [8], in assay [9], in assay [10], in [11] and in [12] was inactive. The result in assay [13], in [14], in [15], in assay [16] and in [17] was inactive.
In the case of `C[N+](C)(C)CCCNS(=O)(=O)C(F)(F)C(F)(F)C(F)(F)C(F)(F)C(F)(F)C(F)(F)C(F)(F)C(F)(F)F`, the AC50 in [1] is 89.2 µM (active); in [2], 70.4 µM (active); in assay [5], 67.1 µM (active); in assay [8] it was 80 µM (active); in [14] it was 50.1 µM (active); in assay [17] it was 26.2 µM (active). The outcome in assay [3], in [4], in assay [6], in assay [7], in assay [9] and in [10] was inactive. In addition, the outcome in assay [11], in assay [12], in assay [13], in assay [15] and in assay [16] was inactive.
With `CC1(C)[C@@H]2CC[C@@]1(C)C(=O)C2`, the call in assay [18] and in assay [19] was inactive.
